The source of these data is PubChem BioAssay (NCATS).

Each structure is given as a SMILES string. Several values for one entry are separate records, joined by “and”; a condition that tells them apart may be missing. Equal entries are not always repeated. Inconclusive results are not listed. Activity calls are given as the source filed them. Unless noted, calls come from the whole dose curve; as a rule, active = well fitted curve in either direction with a large enough effect (not every such curve was filed as active); inconclusive = small, poorly fitted or top-dose-only effect, or another doubt; inactive = flat fitted curve, though single readings scatter.

Sequence of Cytochrome P450 1A2 (Homo sapiens) (P05177 whole entry, looked up): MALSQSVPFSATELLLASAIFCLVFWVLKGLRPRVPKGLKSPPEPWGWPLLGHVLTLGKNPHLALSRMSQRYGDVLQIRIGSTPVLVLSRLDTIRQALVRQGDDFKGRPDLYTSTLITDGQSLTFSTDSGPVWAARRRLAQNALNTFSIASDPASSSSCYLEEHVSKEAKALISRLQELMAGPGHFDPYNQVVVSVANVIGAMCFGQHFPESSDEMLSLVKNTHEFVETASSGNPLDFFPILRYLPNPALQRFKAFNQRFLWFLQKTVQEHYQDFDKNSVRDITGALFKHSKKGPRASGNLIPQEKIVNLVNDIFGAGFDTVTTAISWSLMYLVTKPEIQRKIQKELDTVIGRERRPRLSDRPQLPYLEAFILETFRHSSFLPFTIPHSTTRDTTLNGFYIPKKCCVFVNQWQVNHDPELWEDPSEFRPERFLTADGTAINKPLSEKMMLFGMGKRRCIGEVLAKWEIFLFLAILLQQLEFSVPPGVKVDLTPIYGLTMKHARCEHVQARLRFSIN

Test system in one assay: not listed separately
As to the kind of experiment: AP1 Signaling Pathway (AID 357).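 Note: ME-180 reporter cells stimulated with EGF at its EC50 level; % is set by controls: 0 for no effect and ±100 for the full control effect.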 The following applies: ME-180 (cervical carcinoma) AP-1-bla reporter, EGF-induced, beta-lactamase ratio, 5 h; series mostly up to 17.2 µM; activity change, negative = inhibition: at the top concentration. In outline:
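Cells are seeded overnight, exposed to compound titrations and an EC50 level of EGF for 5 hours at 37 °C, then loaded with CCF4 dye for 2.5 hours. Beta-lactamase activity under the AP-1 element is read as a blue/green ratio.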
With `c1cc(-c2sc(-c3ccncc3)c(-c3ccncc3)c2-c2ccncc2)ccn1`, the “activity change, negative = inhibition” value is -25.4% [at 7.69 µM] (inactive). On to `CCN1CCC[C@H]1CNC(=O)c1cc(S(N)(=O)=O)ccc1OC`, for which the “activity change, negative = inhibition” value is -2.18% (inactive). For `CCCCC1C(=O)N(c2ccccc2)N(c2ccccc2)C1=O`, the “activity change, negative = inhibition” value was 3.43% (inactive). As to `Clc1ccc(Cn2c(CN3CCCC3)nc3ccccc32)cc1`, the outcome was inactive. For the compound `COc1ccccc1N1CCN(CCCNc2cc(=O)n(C)c(=O)n2C)CC1`, the result was inactive. Regarding `CC(C(=O)O)c1ccc(-c2ccccc2)c(F)c1` (stereo not given), the “activity change, negative = inhibition” value is 3.32% (inactive). `CCN(CC)C(=O)c1ccc(O)c(OC)c1`: the result was inactive.

As for `C[C@@H](O)[C@H]1C(=O)N2C(C(=O)O)=C(S[C@@H]3CN[C@H](C(=O)N(C)C)C3)[C@H](C)[C@H]12`, the “activity change, negative = inhibition” value is -13.7% (inactive). Turning to `CC/C(=C(\c1ccccc1)c1ccc(OCCN(C)C)cc1)c1ccccc1`, the outcome was inactive.

On to `CCN(CC)CCOC(=O)c1ccc(N)cc1`, for which the “activity change, negative = inhibition” value was -2.54% (inactive). On to `O=C1NCC2(CCN(CCc3ccccc3)CC2)O1`, for which the result was inactive. Still for that read-out and setting: the same measure for `CC(=O)CCCCn1c(=O)c2c(ncn2C)n(C)c1=O`: “inactive”; for `COCCCCC(=NOCCN)c1ccc(C(F)(F)F)cc1`: “inactive”. Take `COc1ccc(-c2coc3cc(O)cc(O)c3c2=O)cc1`: the “activity change, negative = inhibition” value is 1.75% (inactive). `CC(C)OC(=O)C(C)(C)Oc1ccc(C(=O)c2ccc(Cl)cc2)cc1`: the outcome was inactive. `O=C(O)c1cc(O)c2c(c1)C(=O)c1cccc(O)c1C2=O`: the “activity change, negative = inhibition” value is 26.6% (inactive). Consider `C[N+](C)(C)CCCCCC[N+](C)(C)C`, for which the result was inactive.

Consider `O=c1c(-c2ccc(O)cc2)coc2cc(O)ccc12`, for which the “activity change, negative = inhibition” value was -15% [at 38 µM] (inactive). On to `CCCNC(=O)NS(=O)(=O)c1ccc(Cl)cc1`, for which the outcome was inactive. On to `CC(=O)c1ccc(S(=O)(=O)NC(=O)NC2CCCCC2)cc1`, for which the result was inactive. For the compound `NCCS`, the “activity change, negative = inhibition” value was 0.128% [at 38 µM] (inactive).

For the compound `CC[C@]1(O)C[C@@H]2CN(CCc3c([nH]c4ccccc34)[C@@](C(=O)OC)(c3cc4c(cc3OC)N(C)[C@H]3[C@@](O)(C(=O)OC)[C@H](OC(C)=O)[C@]5(CC)C=CCN6CC[C@]43[C@@H]65)C2)C1`, the “activity change, negative = inhibition” value is 27.8% (inactive). `O=C(O)CCc1nc(-c2ccccc2)c(-c2ccccc2)o1`: the result was inactive. On the same count and under the same terms, the same measure for `O=C1NC(=O)C(c2ccccc2)(c2ccccc2)N1`: “inactive”. Regarding `C[N+](C)(C)CC(=O)O`, the “activity change, negative = inhibition” value is 5.19% [at 38 µM] (inactive).

In a further assay the target is Cytochrome P450 1A2 (Homo sapiens) (UniProt P05177). The experiment in a line: p450-cyp1a2 (AID 410; calls by dose curve; note: potency is the fitted concentration of half-maximal effect;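 for activity change, negative = inhibition: -100% = full effect of reference inhibitor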). Particulars: recombinant CYP1A2, luciferin-ME demethylation, luminescence; series mostly up to 57 µM; activity change, negative = inhibition: at the top concentration. In outline:
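Luminescent demethylation readout: Luciferin-ME (100uM, equal to Km) turned over by 20nM CYP1A2 for 60 min at room temperature after NADPH regeneration addition, following 10 min compound preincubation. Normalization used 57 uM furafylline as full inhibition.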
As to `c1cc(-c2sc(-c3ccncc3)c(-c3ccncc3)c2-c2ccncc2)ccn1`, the Potency was 3.16 µM (active). Turning to `CCN1CCC[C@H]1CNC(=O)c1cc(S(N)(=O)=O)ccc1OC`, the “activity change, negative = inhibition” value is -10.5% [at 25.6 µM] (inactive). As to `CCCCC1C(=O)N(c2ccccc2)N(c2ccccc2)C1=O`, the “activity change, negative = inhibition” value was -15% (inactive).

For `Clc1ccc(Cn2c(CN3CCCC3)nc3ccccc32)cc1`, the Potency was 10 µM (active) and 3.98 µM (active).

In the case of `COc1ccccc1N1CCN(CCCNc2cc(=O)n(C)c(=O)n2C)CC1`, the Potency result was “inactive”.

For `CCN(CC)C(=O)c1ccc(O)c(OC)c1`, the Potency was 12.6 µM (active). With `C[C@@H](O)[C@H]1C(=O)N2C(C(=O)O)=C(S[C@@H]3CN[C@H](C(=O)N(C)C)C3)[C@H](C)[C@H]12`, the “activity change, negative = inhibition” value is -7.3% [at 25.6 µM] (inactive). For `CCN(CC)CCOC(=O)c1ccc(N)cc1`, the Potency result is “inactive”. Consider `O=C1NCC2(CCN(CCc3ccccc3)CC2)O1`, for which the Potency result is “inactive”. For `CC(=O)CCCCn1c(=O)c2c(ncn2C)n(C)c1=O`, the Potency was 31.6 µM (active) and 12.6 µM (active). Consider `COCCCCC(=NOCCN)c1ccc(C(F)(F)F)cc1`, for which the Potency is 158 nM (active) and 39.8 nM (active) and 15.8 nM (active). Consider `COc1ccc(-c2coc3cc(O)cc(O)c3c2=O)cc1`, for which the Potency is 3.98 µM (active). On to `CC(C)OC(=O)C(C)(C)Oc1ccc(C(=O)c2ccc(Cl)cc2)cc1`, for which the Potency was 12.6 µM (active) and 5.01 µM (active). Same read-out and setting: the same measure for `C[N+](C)(C)CCCCCC[N+](C)(C)C`: “inactive”; for `O=c1c(-c2ccc(O)cc2)coc2cc(O)ccc12`: 15.8 µM (active); for `CCCNC(=O)NS(=O)(=O)c1ccc(Cl)cc1`: “inactive”. Turning to `CC(=O)c1ccc(S(=O)(=O)NC(=O)NC2CCCCC2)cc1`, the Potency entry is “inactive”. As to `NCCS`, the “activity change, negative = inhibition” value is -3.4% (inactive). Same read-out and setting: for `O=C1NC(=O)C(c2ccccc2)(c2ccccc2)N1` the value was -10.8% (inactive); for `C[N+](C)(C)CC(=O)O`, -10.1% (inactive).
